Article PMC4552634, “A New Set of Chemical Starting Points with Plasmodium falciparum Transmission-Blocking Potential for Antimalarial Drug Discovery” (PLoS ONE, 2015)
Like-named read-outs stand apart in the source and are kept apart here. The whole screen tested about 13,000 compounds, of which about 3,200 (25%) showed an effect of 50% or more. Some of the results follow.

Tested on: P. falciparum stage V gametocytes
Design: BacTiter-Glo ATP luminescence viability of purified stage V gametocytes in 384-well plates, per cent inhibition versus DMSO
Settings: 48 h, 5 µM, inhibitor

Compound	% Inhibition	% Inhibition (% Inhibition)
COc1ccc2cc(-c3nc(-c4c(Cl)cccc4Cl)[nH]c3-c3ccnc(NCCCN4CCCCC4C)c3)ccc2c1 (centres unmarked) [TCMDC-141247]	95.77%	
CCC(CC(NCCCCNC(=O)c1ccc(NC(=O)c2ccc(Cl)cc2)cc1)c1ccccc1)c1ccccc1OC (centres unmarked) [TCMDC-138580]		-0.1612%
CC(C)[C@H](NCC(=O)c1ccccc1)C(=O)O [TCMDC-131333]	52.78%	
O=c1[nH]c(=O)n2c(nc3ccccc32)[nH]1 [TCMDC-131695]	19.78%	
COc1ccc(NC(=O)c2cn(-c3ccc(C(C)(C)C)cc3)nc2C)cc1N1CCN(C)CC1 [TCMDC-138689]	-23.67%	
COc1ccc(CN2CCC(CNCCc3ccccc3Cl)CC2)cc1 [TCMDC-141343]	21.62%	
O=S(=O)(NCCCN1CCOCC1)c1ccc2nccc(Nc3ccc(Oc4ccccc4)cc3)c2c1 [TCMDC-138692]	-57.28%	
N#Cc1cccc(C(=O)Nc2cccc(-c3cccc(CN4CCNCC4)c3)c2)c1 [TCMDC-132660]	26.75%	
COc1ccc(OCCON)cc1 [TCMDC-123473]	14.77%	
O=C(NCCC1CCN(CCc2c[nH]c3ccccc23)CC1)Nc1ccc(Cl)c(Cl)c1 [TCMDC-139151]	31.54%	
CCN(CC)c1ccc(C(c2ccc(N(CC)CC)cc2)c2ccc([N+](=O)[O-])cc2)cc1 [TCMDC-131286]	-67.18%	
O=C(Cn1c(CCc2cccc(F)c2F)nc(=O)c2ccccc21)N(CCN1CCCCC1)Cc1ccc(-c2ccc(C(F)(F)F)cc2)cc1 [TCMDC-141088]	27.65%	
CC(C)(C)OC(=O)/C=C(\C(=O)OCc1ccc([N+](=O)[O-])cc1)c1csc(NC(c2ccccc2)(c2ccccc2)c2ccccc2)n1 [TCMDC-131971]	65.48%	
COc1ccc(NC(=O)[C@H](CC(C)C)Nc2cc(C)nc(Nc3ccccc3)n2)cc1 [TCMDC-134738]	-4.957%	
N#Cc1cccc(NC(=O)C2=C(CCc3ccc4c(c3)OCO4)NC(=O)NC2c2cccc(C#N)c2)c1 (centres unmarked) [TCMDC-136054]	65.54%	
CCN(CC)CCNc1ccnc2[nH]c3ccc(C)cc3c12 [TCMDC-131833]	-0.1276%	
Cc1nc(Nc2ccc(F)cc2)nc(N2CCc3ccccc3[C@@H]2C)c1C [TCMDC-141073]	-42.65%	
O=C(/C=C/c1ccc(Cl)c(Cl)c1)N1CCC(CN2CCC(c3c[nH]c4ccncc34)CC2)CC1 [TCMDC-140074]	108.3%	
CCCCCCCCN1CCCN(C(=O)c2cccc(NC(=O)Nc3ccc4ccccc4c3)c2)CC1 [TCMDC-141690]	-11.26%	
O=C(c1ccccc1)N1COCC(CCN2CCC(N3CCCC3)CC2)(c2ccc(Cl)c(Cl)c2)C1 (stereo not drawn) [TCMDC-141760]	43.61%	
COc1cc2c(cc1OC)C(C(=O)Nc1cc(OC)c(OC)c(OC)c1)C(c1ccc(SC)cc1)N(C)C2=O (centres unmarked) [TCMDC-125151]	59.65%	
Cn1cccc1C(=O)NCC(CCNc1cc(=O)c2ccccc2[nH]1)NCc1cc(Br)cc(Br)c1 (centres unmarked) [TCMDC-140218]	-44.96%	

Compound	% Inhibition	% Inhibition (% Inhibition)
CC(C)CNC(=O)c1cncc(-c2ccc(CN(C)C3CCN(C)CC3)cc2)c1 [TCMDC-134235]	31.51%	
CCc1ccc(NC(=O)c2ccc(CN3CCCN(Cc4ccc(C)s4)CC3)cc2)cc1 [TCMDC-136449]	10.45%	
COc1ccc(-c2ccc(NC(=O)c3ccc(C#N)cc3)cc2)cc1CN(C)CCN(C)C [TCMDC-132520]	27.11%	
CCCCN(CCCC)CCNC(=O)c1cc(OC(F)(F)F)ccc1O [TCMDC-141130]	-10.84%	
Oc1cc2c(cc1CN1CCN(Cc3ccc(Cl)s3)CC1)CCC2 [TCMDC-124882]	-46.75%	
CCCCCc1cc(O)c2c(c1)OC(C)(C)CC2C1=CCN(Cc2ccccc2)CC1 (stereo not drawn) [TCMDC-131335]	-27.18%	
Nc1nc(N)c2c(n1)CCC(c1ccccc1)C2 (stereo not drawn) [TCMDC-137806]	-20.76%	
COc1cc(CCOc2c(C)nc(N)nc2N)cc(OC)c1OC [TCMDC-131360]	-25.98%	
O=C(Nc1ccc(Oc2ccccc2)cc1)NC1CCC(CN2CCC(c3c[nH]c4ccccc34)CC2)CC1 (centres unmarked) [TCMDC-140186]	102.3%	
CCNc1cc(C(=O)N[C@@H](Cc2ccccc2)[C@H](O)CNC(C)(C)Cc2cccc(OC)c2)cc(N2CCCC2=O)c1 [TCMDC-134574]	1.402%	
NC1CCCN(Cc2ccc(-c3cccc(-c4nc5ccccc5[nH]4)c3)cc2)C1 (centres unmarked) [TCMDC-133880]	58.58%	
Cc1cc(N[C@@H](CC(C)C)C(=O)Nc2ccccc2)nc(NCCc2ccc(F)cc2)n1 [TCMDC-134797]	10.71%	
Cc1cccc2nc(-c3ccc(-c4ccc(NC(=O)NC5CC5c5ccccc5)cc4)cc3)[nH]c12 (stereo not drawn) [TCMDC-133255]	-29.85%	
N#Cc1ccc2c(c1)CCN(CCC1CCC(NC(=O)Nc3ccnc4ccccc34)CC1)C2 (centres unmarked) [TCMDC-139289]	-21.63%	
COc1ccccc1C1CCN(CCN2CCC(NC(=O)c3ccc(-c4ccc(C#N)cc4)cc3)CC2)CC1 [TCMDC-138880]	-25.62%	
CCOc1ccc(Nc2nc(N)c3ccccc3n2)cc1.Cl [TCMDC-123748]	31.55%	
CCOc1ccc(-c2nonc2NC(=O)CC(C)C)cc1OCC [TCMDC-125196]	42.86%	
Clc1cc(Nc2ncnc3sc(C#C[C@H]4CCCN4)cc23)ccc1OCc1cccnc1Cl [TCMDC-134849]	8.343%	
COc1cc(Cc2cnc(N)nc2N)cc(OCCCCC2SC(=O)NC2=O)c1Br (centres unmarked) [TCMDC-137240]	11.21%	
Cc1cccc2[nH]c(-c3ccc(-c4ccc(NC(=O)Nc5cccc(C#N)c5)cc4)cc3)nc12 [TCMDC-133196]	-20.21%	
Cc1ccc2nc(C)cc(NN=CC=Cc3ccccc3)c2c1 [TCMDC-123974]	-10.18%	
CC(C)c1ccc(Cn2cc(-c3ccncc3)c3cc(OCc4ccccc4)ccc32)cc1 [TCMDC-137225]	2.514%	

Compound	% Inhibition	% Inhibition (% Inhibition)
COc1cc(CCNc2nc(NCc3ccccc3-c3ccccc3)nc(N3CCC(N)CC3)n2)ccc1O [TCMDC-133443]	10.19%	
CNC(=O)C1Cc2c([nH]c3cc(Br)ccc23)C2(CCN(CCc3ccccc3)CC2)N1 (centres unmarked) [TCMDC-141261]	85.59%	
CC(C)c1ccc(NC(=O)c2ccc(C(=O)NC3CCN(CC4CCCCC4)CC3)cc2)cc1 [TCMDC-136750]	-11.44%	
O=C(NC1CC1)c1ccc(N2CCC(Oc3ccc(F)cc3)CC2)nc1 [TCMDC-134053]	8.582%	
COc1ccc(-c2cccc(NC(=O)c3ccccc3)c2)cc1CN1CCCN(C)CC1 [TCMDC-132627]	80.03%	
O=C(Nc1ccc(-c2cccc(-c3nc4ccc(F)cc4[nH]3)c2)cc1)Nc1ccc(Cl)c(Cl)c1 [TCMDC-133282]	-9.249%	
CC[C@]1(C)C[C@@H](NC(=O)NC(=O)c2ccc(OC)cc2)[C@]2(C)[C@H](C)CC[C@]3(CCC(=O)[C@H]32)[C@@H](C)[C@@H]1OC(=O)NC(=O)c1ccc(OC)cc1 [TCMDC-139025]	34.49%	
CCc1nc2ccc(C(=O)OC)nc2n1Cc1ccc2oc(-c3ccccc3N)c(Br)c2c1 [TCMDC-131989]	82.84%	
CCCCCCCC/C=C\CCCCCCCC(=O)NCc1ccc(O)c(OC)c1 [TCMDC-124289]	45.72%	
CN1CCN(c2cc3c(cc2Cl)CCN3C(=O)Cc2ccc(NC(=O)Nc3cccc4ccccc34)cc2)CC1 [TCMDC-139472]	-2.627%	
Cc1ccc(NC(=O)c2ccc3ncccc3c2)cc1OC1CCN(Cc2ccc(F)cc2)CC1 [TCMDC-133747]	-16.12%	
CC(C)C[C@H](NC(=O)c1ccc(OCCN2CCOCC2)cc1)C(=O)N[C@H](/C=N/N(C)C(=O)c1ccccc1)CCc1ccccc1 [TCMDC-135854]	17.32%	
CCN1CCN(c2ccc(Nc3c4ccccc4nc4ccccc34)cc2)CC1 [TCMDC-124255]	96.72%	
Nc1ccnc2ccc(NC(=O)CCCCCc3ccccc3)cc12 [TCMDC-139070]	2.045%	
CC(CN1CCN(C)CC1)C(=O)Nc1ccc(-c2cccc(-c3nc4ccc(F)cc4[nH]3)c2)cc1 (stereo not drawn) [TCMDC-137143]	97.96%	
COCCNCc1cccc(-c2ccc3nccc(Nc4cc(O)ccc4C)c3c2)c1 [TCMDC-138480]	40.94%	
COc1ccc(CN2CCC(CNCCc3ccccc3Oc3ccccc3)CC2)cc1 [TCMDC-141350]	98.78%	
CC(O)C1CCCCN1C(=O)c1cccc(-c2cccc(-c3nc4cc(C(F)(F)F)ccc4[nH]3)c2)c1 (centres unmarked) [TCMDC-132335]	13.24%	
CC(=O)NCCCCC1NC2(C(=O)N(Cc3ccc(C(C)(C)C)cc3)c3ccccc32)C2C(=O)N(C3CCCCC3)C(=O)C12 (centres unmarked) [TCMDC-139771]	5.053%	
COc1ccc(Nc2ncc3c(-c4cccc(NC(=O)Cc5ccncc5)c4)c[nH]c3n2)cc1OC [TCMDC-135286]	-39.63%	
CCc1ccc(NC(=O)c2ccc(CN3CCCN(Cc4cccs4)CC3)cc2)cc1 [TCMDC-136447]	-19.53%	
